Records with an inconclusive call do not appear. Where a call stands in place of a potency, no number is given. Values without a mark were called inactive. Active and inactive are the calls of the source. Calls follow the shape of the dose curve; as a rule, active = well fitted cell-killing curve with a large enough effect; inconclusive = small, poorly fitted or top-dose-only effect, or effect the other way; inactive = flat fitted curve, though single readings scatter.
Potency is read from the fitted curve at half-maximal effect.

The first experiment has as its system HeLa. Briefly: Primary qHTS to identify gynecologic anti-cancer compounds using libraries of approved drugs and bioactive compounds (AID 1345084). Also: nearly all actives have a fitted effect of over 55% in size. The settings on record: Gynecologic cancer cell panel viability, ATPlite luminescence, 48 h; series mostly up to 57.5 µM. Put shortly: (§1)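 48 h compound exposure at 37 C, 5% CO2; five-point qHTS. ATPlite luminescence readout of cell ATP.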
On the technique in general: qHTS replaces the single test concentration by a dilution series.
On to `CN(C)c1ccnc2sc3c(=O)n(N4CCCCCC4)cnc3c12`, for which the Potency result was “inactive”.
Consider `Cc1c(C(=O)NCc2cccnc2)nn(-c2ccc(Cl)cc2Cl)c1-c1ccc(Cl)cc1`, for which the Potency result is “inactive”.
Still for that read-out and setting: for `CC(C)=CCc1cc2c(cc1O)OC[C@H]1c3ccc(O)cc3O[C@@H]21` the value was “inactive”; for `Cn1cc(-c2ccc(F)c(C(F)(F)F)c2)nc1C1CCN(c2ncnc3[nH]ncc23)CC1`, “inactive”; for `O=C(O)CCc1nccc2c1[nH]c1ccccc12`, “inactive”.
On the same count and under the same terms, with `NS(=O)(=O)c1ccc(N2CCN(CC[C@@H]3OCCc4ccccc43)CC2)cc1` the entry was “inactive”.
For the compound `CC1(C)CC[C@]23CO[C@@]4(CCC5[C@@]6(C)CC[C@H](O[C@@H]7OC[C@H](O[C@@H]8O[C@H](CO)[C@@H](O)[C@H](O)[C@H]8O[C@@H]8OC[C@@H](O)[C@H](O)[C@H]8O)[C@H](O)[C@H]7O)[C@@](C)(CO)C6CC[C@@]5(C)[C@]4(C)CC2=O)[C@@H]3C1` (stereo not given in full), the activity change, negative = cytotoxicity is 16.9% [at 11.6 µM].
As for `Cc1ccc(CNc2ncnc3ccc(-c4ccc(CO)o4)cc23)o1`, the Potency result was “inactive”.
Same read-out and setting: with `C/C(=C/CO)CCC1C(C)CCC2C(C)(C)CCCC12C` (stereo not given) the entry was “inactive”.
As for `C[C@@H]1O[C@@H](O[C@H]2CC[C@@]3(C)C(CC[C@]4(C)C3CC=C3[C@@H]5CC(C)(C)CC[C@]5(C(=O)O[C@@H]5O[C@H](CO)[C@@H](O)[C@H](O)[C@H]5O)CC[C@]34C)[C@]2(C)CO)[C@H](O)[C@H](O[C@@H]2O[C@H](CO)[C@@H](O)[C@H](O)[C@H]2O)[C@H]1O` (stereo not given in full), the activity change, negative = cytotoxicity is -1.56% [at 11.6 µM].
As to `C[C@H](Nc1cc2c(-c3ccc4c(c3)OCO4)noc2cn1)c1ccccc1`, the Potency entry was “inactive”.
Consider `O=C(N[C@H](Cc1cscn1)C(=O)N[C@@H](CC1CCCCC1)[C@@H](O)[C@@H](O)C1CC1)c1nc2ccccc2[nH]1`, for which the Potency entry is “inactive”.
On the same count and under the same terms, with `O=C(NCCCc1ccccc1)C1CCC(CNS(=O)(=O)c2cccc3nsnc23)CC1` (stereo not given) the entry was “inactive”; with `CC(C)c1ccc(NC(=O)Cn2cnc3c2c(=O)n(C)c(=O)n3C)cc1`, “inactive”.
On the same count and under the same terms, with `C=C1C(=O)OC[C@@H]1C/C=C(\C)CC1CC(C)C(=O)O1` (stereo not given in full) the entry was “inactive”.

The subject of the next experiment is Hek293T. Described as above. Particulars: Gynecologic cancer cell panel viability, ATPlite luminescence, 48 h, control line for the selectivity index; series mostly up to 57.5 µM. In short, it runs like this: as §1
On the technique in general: In ATP-based viability assays light output follows the ATP content of the culture.
Turning to `C[C@@H]1C[C@H](C)CN(CCC(=O)Nc2ccc(Br)cc2)C1`, the Potency result was “inactive”.
On the same count and under the same terms, with `O=[N+]([O-])c1cn2c(n1)OC[C@@H](OCc1ccc(-c3ccc(OC(F)(F)F)cc3)nc1)C2` the entry was “inactive”; with `C=C1CCC2[C@](C)(CCC[C@@]2(C)C=O)[C@H]1CC/C(C)=C/CO` (stereo not given in full), “inactive”; with `COc1ccc(CCc2nc3cc(-c4c(C)noc4C)ccc3n2CC(C)N2CCOCC2)cc1Cl` (stereo not given), “inactive”.
On the same count and under the same terms, with `O=C(NCC(=O)N1CCCC1)Nc1ccc2cnccc2c1` the entry was “inactive”; with `C=C(C)C(=O)O[C@H]1[C@H]2C(=C)C(=O)O[C@@H]2/C=C(\CO)CC/C=C(/C=O)[C@@H]1O`, “inactive”.
In the case of `COc1c(C)cc(NC(=O)c2nn(Cc3ccc(F)cc3)c3c2CN(C(=O)c2ccc[nH]2)C[C@]3(C)C(N)=O)cc1C`, the activity change, negative = cytotoxicity was 7.03% [at 11.6 µM].
Turning to `Cc1[nH]c2ccccc2c1CCNCc1ccc(/C=C/C(=O)NO)cc1`, the Potency is 1580 nM (active).
Same read-out and setting: with `O=C(NC1CCC1)c1ccc(C#Cc2cccc(F)c2)nc1` the entry was “inactive”; with `COc1ccc(NC(=O)C2C[C@H](C)CC[C@H]2C(C)C)cc1` (stereo not given in full), “inactive”; with `COc1cc(OC)c2c(=O)[nH]c(-c3cc(C)c(OCCO)c(C)c3)nc2c1`, “inactive”.
Consider `CC1(C=O)CCCC2(C)C1CCC13CC(CO)C(CCC12)C3` (stereo not given), for which the Potency entry is “inactive”.
As for `COc1c2c(nc3occc13)C(CC=C(C)C)(OC)C(O)CC2` (stereo not given), the Potency entry was “inactive”.
In the case of `Cn1ncnc1[C@@H]1c2n[nH]c(=O)c3cc(F)cc(c23)N[C@H]1c1ccc(F)cc1`, the Potency entry is “inactive”.
As to `O=C(O)c1cccc(-c2ccc(-c3cn(C(=O)N4CCCCC4Cc4ccccc4)nn3)cc2)c1` (stereo not given), the Potency entry is “inactive”.
The same measure, in the same setting: with `Cc1cccc(-c2[nH]ncc2-c2ccc(F)c(-c3cnn(CCO)c3)c2)n1` the entry was “inactive”.
For the compound `CC1(C)CCC2(C(=O)OC3OC(COC4OC(CO)C(O)C(O)C4O)C(O)C(O)C3O)CCC3(C)C(=CCC4C5(C)CCC(OC6OCC(O)C(O)C6O)C(C)(C)C5CCC43C)C2C1O` (stereo not given), the activity change, negative = cytotoxicity is -15.1% [at 11.6 µM].
As for `CC(=O)O[C@@H]1[C@@H](O)[C@H](O[C@@H]2[C@@H](O)[C@@H](O)[C@H](O[C@H]3[C@H](O[C@H]4[C@H](O[C@H]5CC[C@@]6(C)C(CC[C@]7(C)C6CC=C6[C@@H]8CC(C)(C)CC[C@]8(C(=O)O)CC[C@]67C)[C@]5(C)CO)O[C@H](CO)[C@@H](O)[C@@H]4O)OC[C@@H](O)[C@@H]3O)O[C@H]2C)OC[C@H]1O` (stereo not given in full), the activity change, negative = cytotoxicity is 1.05% [at 11.6 µM].
On to `CN(C)CC#CCCC(=O)C(O)(c1ccccc1)C1CCC1` (stereo not given), for which the Potency entry is “inactive”.
`Cc1cn2c(n1)Cc1ccc(Cl)cc1C(c1ccc(N)cc1)=N2`: the Potency result was “inactive”.
On the same count and under the same terms, for `CC1(CO)CC(O)[C@]2(C(=O)O)CCC34CC3(C=CC3[C@]5(C)C(CC[C@]34C)C(C)(CO)[C@@H](O)[C@H](O)[C@@H]5O)C2C1` (stereo not given in full) the value was “inactive”; for `CC(=O)O[C@H]1C[C@@](O)(C(C)C)[C@@H]2[C@@H](OC(=O)c3ccc(O)cc3)CC(C)=CC[C@@]12C`, “inactive”; for `Cc1ccc(C(C)C)c(O[C@@H]2O[C@H](CO)[C@@H](O)[C@H](O)[C@H]2O)c1`, “inactive”.
On the same count and under the same terms, with `O=C1Nc2ccccc2-c2nc3ccccc3c(=O)n2-c2c(O)cccc21` the entry was “inactive”.
Take `COc1ccc(CN2CCN(CCCSc3cc(C(C)(C)C)c(O)c(C(C)(C)C)c3)CC2)c(OC)c1OC`: the activity change, negative = cytotoxicity is -2.05% [at 11.6 µM].
Regarding `CN(C)c1ccnc2sc3c(=O)n(N4CCCCCC4)cnc3c12`, the Potency result is “inactive”.
Still for that read-out and setting: with `Cc1c(C(=O)NCc2cccnc2)nn(-c2ccc(Cl)cc2Cl)c1-c1ccc(Cl)cc1` the entry was “inactive”; with `CC(C)=CCc1cc2c(cc1O)OC[C@H]1c3ccc(O)cc3O[C@@H]21`, “inactive”.
Regarding `Cn1cc(-c2ccc(F)c(C(F)(F)F)c2)nc1C1CCN(c2ncnc3[nH]ncc23)CC1`, the Potency result was “inactive”.
On to `O=C(O)CCc1nccc2c1[nH]c1ccccc12`, for which the Potency result was “inactive”.
The same measure, in the same setting: for `NS(=O)(=O)c1ccc(N2CCN(CC[C@@H]3OCCc4ccccc43)CC2)cc1` the value was “inactive”.
On to `CC1(C)CC[C@]23CO[C@@]4(CCC5[C@@]6(C)CC[C@H](O[C@@H]7OC[C@H](O[C@@H]8O[C@H](CO)[C@@H](O)[C@H](O)[C@H]8O[C@@H]8OC[C@@H](O)[C@H](O)[C@H]8O)[C@H](O)[C@H]7O)[C@@](C)(CO)C6CC[C@@]5(C)[C@]4(C)CC2=O)[C@@H]3C1` (stereo not given in full), for which the activity change, negative = cytotoxicity is 5.05% [at 11.6 µM].
As for `Cc1ccc(CNc2ncnc3ccc(-c4ccc(CO)o4)cc23)o1`, the Potency entry was “inactive”.
The same measure, in the same setting: for `C/C(=C/CO)CCC1C(C)CCC2C(C)(C)CCCC12C` (stereo not given) the value was “inactive”.
For the compound `C[C@@H]1O[C@@H](O[C@H]2CC[C@@]3(C)C(CC[C@]4(C)C3CC=C3[C@@H]5CC(C)(C)CC[C@]5(C(=O)O[C@@H]5O[C@H](CO)[C@@H](O)[C@H](O)[C@H]5O)CC[C@]34C)[C@]2(C)CO)[C@H](O)[C@H](O[C@@H]2O[C@H](CO)[C@@H](O)[C@H](O)[C@H]2O)[C@H]1O` (stereo not given in full), the activity change, negative = cytotoxicity was -6.15% [at 11.6 µM].
As to `C[C@H](Nc1cc2c(-c3ccc4c(c3)OCO4)noc2cn1)c1ccccc1`, the Potency result is “inactive”.
The same measure, in the same setting: with `O=C(N[C@H](Cc1cscn1)C(=O)N[C@@H](CC1CCCCC1)[C@@H](O)[C@@H](O)C1CC1)c1nc2ccccc2[nH]1` the entry was “inactive”; with `O=C(NCCCc1ccccc1)C1CCC(CNS(=O)(=O)c2cccc3nsnc23)CC1` (stereo not given), “inactive”.
Same read-out and setting: with `CC(C)c1ccc(NC(=O)Cn2cnc3c2c(=O)n(C)c(=O)n3C)cc1` the entry was “inactive”; with `C=C1C(=O)OC[C@@H]1C/C=C(\C)CC1CC(C)C(=O)O1` (stereo not given in full), “inactive”.

These data come from PubChem BioAssay (NCATS).
